According to PubChem BioAssay AID1619 (SRMLSC, 2009):
Out of some 220,000 compounds screened, about 830 (0.38%) were called active. Only a sample is shown. Potency and affinity values are given separately. Values without a mark were called inactive.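 Rule for the calls: active = compound inhibiting the enzyme by more than half at any dose during confirmatory dose-response retesting; inconclusive = strong single-dose inhibitors picked by rank but not retested; inactive = the rest.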

target: Leucine aminopeptidase (Plasmodium falciparum (isolate 3D7)) (UniProt Q8IL11); test: P. falciparum M17LAP inhibitors, primary screen, biochemical, fluorogenic H-Leu-NHMec substrate, 1536-well (AID 1619); details: recombinant M17LAP, H-Leu-NHMec fluorogenic kinetic assay; at 30 µM; stronger effect = higher value;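 note: plate controls were full reaction with DMSO carrier for no effect and no enzyme background for full effect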
Sequence (Q8IL11 whole entry, looked up): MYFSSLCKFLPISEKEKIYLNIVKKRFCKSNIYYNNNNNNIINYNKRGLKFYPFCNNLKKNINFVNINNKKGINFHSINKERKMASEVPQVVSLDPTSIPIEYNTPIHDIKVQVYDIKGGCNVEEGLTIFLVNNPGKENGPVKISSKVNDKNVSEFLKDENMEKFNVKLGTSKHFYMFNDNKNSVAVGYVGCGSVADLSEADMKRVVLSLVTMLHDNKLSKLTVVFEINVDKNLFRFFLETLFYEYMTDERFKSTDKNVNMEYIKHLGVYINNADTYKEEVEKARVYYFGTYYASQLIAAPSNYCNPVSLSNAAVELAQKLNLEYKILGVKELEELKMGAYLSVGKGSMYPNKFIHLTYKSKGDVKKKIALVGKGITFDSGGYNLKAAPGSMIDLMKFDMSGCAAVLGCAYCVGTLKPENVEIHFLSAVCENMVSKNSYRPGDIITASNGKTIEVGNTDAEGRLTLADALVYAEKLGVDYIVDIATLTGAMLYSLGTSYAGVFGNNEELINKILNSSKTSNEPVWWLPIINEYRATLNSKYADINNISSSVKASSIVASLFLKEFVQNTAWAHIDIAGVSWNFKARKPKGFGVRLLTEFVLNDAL

First: Cc1ccc(NC(=O)CCC(=O)OCC(=O)c2ccc(Oc3ccc([N+](=O)[O-])cc3)cc2)c(C)c1
Second: Cc1ccc(NC(=O)c2ccccc2OCC(=O)c2ccccc2)cc1
The inhibition of the first is higher: 13.8% for the first, 3.34% for the second.

Compared with `O=C(CSc1nnc(NC(=O)c2ccco2)s1)Nc1ccc(F)cc1`, `COc1ccc(NC(=O)CSc2nnc(NC(=O)c3ccco3)s2)cc1` is higher in inhibition: -1.02% for the first, 22.5% for the second.

Compared with `CC(C)c1nnc(NC(=O)CSc2nnc(NC(=O)c3c(F)cccc3F)s2)s1`, `Cc1cccc(C)c1NC(=O)CSc1nnc(NC(=O)c2ccccc2C(=O)O)s1` is higher in inhibition: 2.85% for the first, 19.1% for the second.

Compared with `C=CCn1cnc2sc(C(=O)Nc3ccccc3OC)c(C)c2c1=O`, `CCOC(=O)C1(O)CSc2nc3sc(C(=O)O)c(C)c3c(=O)n21` (configuration not stated) is lower in inhibition: 7.04% for the first, -2.76% for the second.

Compared with `Clc1ccc(-c2cc(COc3ccc4ccccc4c3)no2)cc1`, `Nc1nc2nc(-c3ccc(OCc4ccccc4)cc3)cc(C(F)(F)F)n2n1` is higher in inhibition: -2.54% for the first, -1.91% for the second.

Going from `COc1ccc(C(=O)CSc2nc(N)nc(SC)c2C#N)cc1` to `COc1ccc2c(c1)nc(SCC(=O)c1ccc(Br)s1)n2C`, the inhibition rises from -5.8% to 43.5%.

Going from `CCN1C(=O)/C(=C\c2ccc(-c3ccc([N+](=O)[O-])cc3OC)o2)SC1=Nc1cccc(C(=O)O)c1` to `CC1=C(C#N)C(=O)NC(=O)/C1=C\c1ccc(-c2cc(C)c(C)cc2[N+](=O)[O-])o1`, the inhibition falls from 28.7% to 24.2%.

First: CN1C(=O)/C(=C/c2ccco2)SC1=Nc1ccc(N2CCOCC2)cc1
Second: O=C(CCCN1C(=O)c2cccc3cccc(c23)C1=O)NCCN1CCOCC1
The inhibition of the first is lower: -4.86% for the first, 4.16% for the second.

Going from `CCOC(=O)c1sc(-c2ccccn2)nc1C` to `Cc1nc2nc(COc3ccccc3)nn2c(C)c1Cl`, the inhibition falls from 10.5% to -4.07%.

Going from `C/C(O)=C(\C#N)c1nc2ccccc2[nH]1` to `O=C(CCCOc1ccccc1)n1nnc2ccccc21`, the inhibition falls from 1.5% to -0.57%.

First: CCN(CC)S(=O)(=O)c1ccc(Cl)c(NC(=O)CCCCl)c1
Second: O=C(Cc1cc(=O)[nH][nH]1)N/N=C/c1c(Cl)cccc1Cl
The inhibition of the first is lower: 8.77% for the first, 47.6% for the second.

First: NC(=O)C1CCN(C(=O)c2ccc(CS(=O)(=O)c3c(Cl)cccc3Cl)o2)CC1
Second: O=C(Cc1ccc(Cl)cc1)N/N=C/c1c(Cl)cccc1Cl
The inhibition of the first is higher: 1.58% for the first, -10.8% for the second.

First: CCCCn1c(N)c(Br)c(=O)[nH]c1=O
Second: CCCCOC(=O)Nc1ccccc1C(=O)N1CCCC1
The inhibition of the first is lower: 10% for the first, 10.4% for the second.

First: COc1cc(/C=N/NC(=O)CC2C(=O)NN=C2C)ccc1O (configuration not stated)
Second: COc1ccc(OC)c(/C=N/NC(=O)CC2C(=O)NN=C2C)c1 (configuration not stated)
The inhibition of the first is higher: 10.4% for the first, -164% for the second.

First: COc1cc(OC)c(OC)cc1/C=N/NC(=O)CC1C(=O)NN=C1C (configuration not stated)
Second: CCOc1cccc(/C=N/NC(=O)CC2C(=O)NN=C2C)c1O (configuration not stated)
The inhibition of the first is higher: 53.3% for the first, 3.72% for the second.

First: CCCn1c(C2CC(=O)N(c3ccc(C)cc3)C2)nc2ccccc21 (configuration not stated)
Second: CC(=O)c1c(O)cc(=O)n(-c2ccccc2)c1-c1ccc(C)cc1
The inhibition of the first is higher: 4.53% for the first, 0.53% for the second.

Compared with `O=C(Nc1cccc(F)c1)/C(=C\c1cccnc1)NC(=O)c1cccs1`, `O=C(Nc1cccc(Cl)c1)Nc1cccc(C(=O)O)c1` is lower in inhibition: 7.11% for the first, -7.66% for the second.

Going from `CC1=C(C#N)C(=O)NC(=O)/C1=C/c1ccc(-c2ccc(S(N)(=O)=O)cc2)o1` to `CC(=O)NS(=O)(=O)c1ccc(NC(=O)c2cc(-c3ccc(C)c(C)c3)nc3ccccc23)cc1`, the inhibition falls from 35.6% to -0.01%.

Going from `CC(=O)c1c(O)cc(=O)n(-c2ccccc2)c1-c1ccc(Cl)cc1` to `Oc1ccc(-c2nc(-c3ccc(O)c(O)c3)cs2)cc1`, the inhibition rises from -10.1% to 25.6%.

Compared with `Cc1cccc(Nc2nnc(SCC(=O)c3ccc(Br)s3)s2)c1C`, `Cc1c(Cl)cccc1NC(CC(=O)c1ccccc1)C(=O)O` (configuration not stated) is higher in inhibition: 23% for the first, 49.4% for the second.

First: CN(C(=O)CSc1nnc(-c2ccc(Cl)cc2)n1CC1CCCO1)C1CCS(=O)(=O)C1 (configuration not stated)
Second: CCOC(=O)C(C(=O)NCC1CCCO1)C1CCCCC1 (configuration not stated)
The inhibition of the first is lower: -0.82% for the first, 5.23% for the second.

First: CSc1nc2nc(C)cc(-c3ccccc3)n2n1
Second: CSc1nc2nc(-c3ccccc3)cc(C(F)(F)F)n2n1
The inhibition of the first is higher: -6.85% for the first, -8.74% for the second.

Compared with `COc1ccc(CNc2ncccn2)cc1OC`, `COc1ccc(CNc2nc3nc(C)cc(C)n3n2)cc1OC` is higher in inhibition: -2.62% for the first, 4.62% for the second.

Compared with `Cc1cc(C)n2nc(SCc3ccccc3)nc2n1`, `COc1cc(C)nc2nc(SCc3ccccc3)nn12` is higher in inhibition: -5.69% for the first, -4.54% for the second.

Going from `COC(=O)c1c(NC(=O)Cn2cnc([N+](=O)[O-])n2)sc2c1CCC(C)C2` (configuration not stated) to `COc1cc([N+](=O)[O-])ccc1NC(=O)CN1CCN(C(=O)c2ccco2)CC1`, the inhibition rises from 1.07% to 17.7%.

First: O=C(NC1CCN(Cc2ccccc2)CC1)C1CCN(c2nnc(-n3cccc3)s2)CC1
Second: O=C(CCc1nnc(CCCCc2ccccc2)o1)NCc1cccc(F)c1
The inhibition of the first is lower: -1.52% for the first, -1.09% for the second.

Going from `Nc1cc(C(F)(F)F)ccc1Nc1ccccc1` to `O=C(Nc1ccccc1)Nc1cccc(Cl)c1`, the inhibition rises from -4.7% to 15.7%.

First: COc1ccc(-c2noc(CN(C)Cc3ccc(C)o3)n2)cc1
Second: COc1ccc(C(O)P(=O)(O)CCc2ccccc2)cc1 (configuration not stated)
The inhibition of the first is lower: 1.39% for the first, 21.7% for the second.

Compared with `COc1cc2c(C(=O)N3CCN(c4cccc(Cl)c4)CC3)cn(CC(C)C)c(=O)c2cc1OC`, `COc1cc(NC(=O)Cc2cccs2)c(C(=O)O)cc1OC` is higher in inhibition: -4.76% for the first, 4.5% for the second.

First: CC1(C)Cc2c(c(N3CCOCC3)nc3sc4c(N5CCOCC5)nnnc4c23)CS1
Second: COc1ccc(CC(=O)Nc2cc(S(=O)(=O)N3CCOCC3)ccc2N2CCOCC2)cc1
The inhibition of the first is lower: -1.05% for the first, 2.63% for the second.

Compared with `CCc1ccc(NC2=NCC(=O)N2c2ccc3c(c2)OCCO3)cc1`, `COc1ccc(S(=O)(=O)Nc2ccc3c(c2)OCCO3)cc1Cl` is higher in inhibition: -5.16% for the first, -0.34% for the second.

First: CCOC(=O)C1(CC2CC2)CCN(Cc2cn[nH]c2-c2cccc(F)c2)CC1
Second: CN1CCN(C(=O)/C=C/c2ccc3c(c2)OCO3)CC1
The inhibition of the first is lower: -3.31% for the first, 6.85% for the second.

First: CC(/C=N/NC(=O)Cc1cccs1)=C\c1ccccc1
Second: O=C(Cc1cccs1)N/N=C/C(Cl)=C/c1ccccc1
The inhibition of the first is lower: -13.2% for the first, -2.46% for the second.

First: O=C(Cc1cc(=O)[nH][nH]1)N/N=C/C(Cl)=C/c1ccccc1
Second: CC(/C=N/NC(=O)Cc1cccn1C)=C\c1ccccc1
The inhibition of the first is higher: 52.8% for the first, 32.7% for the second.

Going from `CCC(C)Oc1cc(-c2ccnc(Nc3cccc(Cl)c3)n2)ccn1` (configuration not stated) to `CC(c1ccon1)N(C)Cc1cn(C)nc1-c1cccc(Cl)c1` (configuration not stated), the inhibition falls from 0.9% to -1.33%.

Compared with `CC(=O)Nc1ccc(S(=O)(=O)NCc2csc(-c3cccnc3)n2)cc1`, `CC(=O)NS(=O)(=O)c1ccc(NC(=O)c2cc(-c3cccs3)nc3ccccc23)cc1` is higher in inhibition: 5.75% for the first, 16.1% for the second.

First: Cc1ccc(-c2cc(C(=O)Nc3ccc(S(=O)(=O)Nc4nc(C)cc(C)n4)cc3)c3ccccc3n2)cc1
Second: Cc1ccc(-c2cc(C(=O)Nc3ccc(S(=O)(=O)Nc4ncccn4)cc3)c3ccccc3n2)cc1
The inhibition of the first is lower: -0.85% for the first, 39.1% for the second.

Going from `CCOC(=O)CCP(=O)(O)C(O)c1ccccc1` (configuration not stated) to `CC(C)[C@H](NC(=O)c1ccccc1)C(=O)OCC(=O)N1CCc2ccccc2C1`, the inhibition falls from 11.7% to 10.5%.

First: O=C1OC(c2ccccc2)=C/C1=C\N1CCOCC1
Second: Cn1c(NC(=O)/C=C/c2ccccc2)cc(=O)n(C)c1=O
The inhibition of the first is lower: 8.13% for the first, 9.82% for the second.

First: COc1ccc(NC(=O)c2ccc(-n3cccn3)c([N+](=O)[O-])c2)cc1
Second: O=C(Nc1ccc(OC(F)(F)F)cc1)Nc1cccc([N+](=O)[O-])c1
The inhibition of the first is lower: 1.4% for the first, 2.58% for the second.

Compared with `O=C(CCCOc1ccc(Cl)cc1Cl)n1nnc2ccccc21`, `O=C(Nc1cccc(Cl)c1)Nc1cccc(Cl)c1` is lower in inhibition: 69.2% for the first, 1.69% for the second.

First: COc1ccc(-n2c(=O)c3c4c(sc3n(CC(=O)NC3CCCC3)c2=O)CCCC4)c(OC)c1
Second: COc1ccc(/C=C/C(=O)Nc2cc(=O)n(C)c(=O)n2C)cc1
The inhibition of the first is lower: 0% for the first, 50.5% for the second.

Going from `O=C(CC(Nc1ccccc1Cl)C(=O)O)c1ccccc1` (configuration not stated) to `COC(=O)c1cccc(NC(=O)Nc2ccc(Cl)cc2)c1`, the inhibition falls from 19.8% to 2.56%.

Going from `O=C(CCCN1C(=O)c2ccccc2C1=O)Nc1nncs1` to `O=C(Nc1cccc([N+](=O)[O-])c1)Nc1cccc([N+](=O)[O-])c1`, the inhibition falls from 0.65% to -0.88%.

Compared with `COc1cc(-c2csc(C)n2)ccc1O`, `CCNC(=S)Nc1ccc2cn[nH]c2c1` is higher in inhibition: -9.57% for the first, 14.6% for the second.

Compared with `Cc1cc(Cl)cc(Cl)c1OCCCCN(C)C`, `Cc1cc(SCC2=NNC(=O)C2)c(Cl)cc1Cl` is higher in inhibition: 1.1% for the first, 3.5% for the second.

First: CCCCC(CC)CNC(=O)/C=C/c1ccc(F)cc1 (configuration not stated)
Second: CC(=O)Nc1ccc(CC(=O)O)cc1
The inhibition of the first is higher: 9.03% for the first, -5.89% for the second.

Going from `O=C1CC(CSc2ccc(Cl)cc2)=NN1` to `O=C(O)COc1ccc(Cl)cc1CO`, the inhibition rises from 7.98% to 20%.

Going from `CCOC(=O)C1=C(C)N(C)C(C)=C(C(=O)OCC)C1c1ccc(C(=O)OC)cc1` to `COc1ccc(NC(=O)Nc2ccc(CC(=O)O)cc2)cc1`, the inhibition falls from 3.78% to 2.73%.

Going from `CC(C)NC(=O)NC(=O)COc1c(F)c(F)cc(F)c1F` to `CCc1ccc(NC(=S)Nc2ccc3cn[nH]c3c2)cc1`, the inhibition rises from -8.9% to 11.2%.

First: CN(C)c1ccc(/C=C2\CCC/C(=C\c3ccccc3)C2=O)cc1
Second: O=C1/C(=C/c2ccncc2)CCC/C1=C\c1ccncc1
The inhibition of the first is higher: 5.08% for the first, -3.28% for the second.
